A selection: hits, their analogues and other compounds. The true share with any hit is near 11%.
NPR1 antag = Natriuretic polypeptide receptor (hNpr1) antagonism - Primary qHTS | HEK293 hNpr1 GloSensor cGMP, ANP-stimulated luminescence | 76,000 tested, 1.6% active | Potency, µM (titrated, usually from 46.3 µM), without a hit: at the top dose activity change, negative = inhibition, hits mostly inhibitors; calls by dose curve; note: nearly all actives have a fitted effect of over 60% in size
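HEK293 cells stably expressing human Npr1 and cGMP GloSensor pGS-40F, loaded 2 h with 2% GloSensor reagent, given compound 30 min at room temperature. Luminescence read before and 20 min after 0.1 nM hNppA.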
Luciferase inh = Firefly luciferase inhibition profiling of diverse chemical library using quantitative high-throughput screening. Luciferin 4-monooxygenase (Photinus pyralis), P08659. purified P. pyralis luciferase, luminescence, biochemical. Potency, µM (titrated, usually from 115 µM), usual class: inhibitors. 76,000 tested, 2.5% active. AID 1347043, 2019; note: nearly all actives have a fitted effect of over 65% in size
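Luminescence read by CCD imaging after purified firefly luciferase (10nM final) was added to substrate buffer holding 10uM D-luciferin and 10uM ATP, pH 7.5, pre-dosed with compound.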
3T3 cytotox = Cytotoxic Profiling in NIH 3T3 Cell Line of Diverse Libraries Using Quantitative High-Throughput Screening; NIH 3T3 viability, CellTiter-Glo ATP luminescence, 48-72 h; Potency, µM (series often up to 96.7 µM), for the others: at the highest dose activity change, negative = cytotoxicity, hits mostly inhibitors; AID 1345082, 2018; 94,000 tested, 4.3% active; note: nearly all actives have a fitted effect of over 55% in size
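Viability of NIH 3T3 cells after 48 or 72 hr compound treatment at 37 °C was assessed by CellTiter-Glo, with luminescence imaged following a 10 min room-temperature step.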
HEK293 tox = Cytotoxic Profiling in HEK 293 Cell Line of Diverse Libraries Using Quantitative High-Throughput Screening. HEK 293 viability, ATP luminescence (CellTiter-Glo), 48-72 h. Potency, µM (series often up to 115 µM), inactives show top-dose activity change, negative = cytotoxicity, actives largely listed as inhibitors. 94,000 tested, 6.6% active; note: nearly all actives have a fitted effect of over 60% in size
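Viability of HEK 293 cells, plated at 250 cells/well, was judged by cellular ATP after compound treatment for 48 or 72 hr. Luminescence was imaged 10 min after CellTiter-Glo addition at room temperature.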
Numbers without * were called inactive; i = inactive; u = inconclusive; x = not tested or not shown; [ ] = another dose, or the depositor's remark. Unless noted, calls come from the whole dose curve; as a rule, active = well fitted curve in the direction sought with a large enough effect; inconclusive = small, poorly fitted or top-dose-only effect, or another doubt; inactive = no such curve, though single readings can be large; an effect the other way counts as inactive or inconclusive. % is set by controls: 0 for no effect and ±100 for the full control effect; potency is the fitted concentration of half-maximal effect.

SMILES	NPR1 antag	Luciferase inh	3T3 cytotox	HEK293 tox
O=C(c1ccccc1Br)N1CCN(c2cc(-c3cccs3)[nH]n2)CC1	-25%	i	u	u
O=C(c1nc(-c2ccccc2)c2ccccn12)N1CCOCC1	-12%[70.6 µM]	i	u	89µM*
COc1ccc(CCNC(=O)c2ccc(Cn3ccn4nc5c(c4c3=O)CCCC5)cc2)cc1OC	u	i	u	40µM*
CN(C)CC1(O)CCCN(c2ncccc2C(N)=O)CC1 (centres undefined)	6%	i	-2%	-4%
O=C(c1ccc2ccccc2n1)N1CCC(Cc2ccc(CN3CCOCC3)cc2)CC1	x	x	u	35µM*
O=C1NC2(CCCN(CC3CC3)C2)Oc2ccccc21 (centres undefined)	0%[70.6 µM]	i	-19%[138 µM]	-15%[172 µM]
CC(=O)Nc1ccc(C(=O)NC[C@@H]2C=C(C)[C@H](Cc3nnc(-c4ccccc4F)o3)C[C@H]2C(C)C)cc1	-4%	i	u	28µM*
C[C@@H](N)C(=O)N1CCOc2c(O)cc(-c3ncc(C(F)(F)F)cc3Cl)cc2C1	-4%	i	-31%	-13%
O=C(Cc1cccs1)N1CCCN(c2cc(-c3ccc(Br)cc3)[nH]n2)CC1	u	i	35µM*	45µM*
Cc1ccc(C(=O)N2C(C(=O)N3CCCC3)COC23CCN(C(=O)c2ccccc2C)CC3)cc1 (centres undefined)	0%	i	-18%	-19%
CS(=O)(=O)Nc1ccc(C2(C(=O)NCc3ccccc3Cl)CCCCC2)cc1	-18%	i	35µM*	u
COc1ccc(-c2cn3c(n2)CO[C@@H](CNCc2ccc(Cl)cc2)C3)cc1	u	63µM*	100µM*	89µM*
COc1cccc(Nc2cnc3ccc(N4CCOCC4)nn23)c1	-2%[70.6 µM]	i	u	-25%[172 µM]
O=C(c1cccc(Cl)c1)N1CCN(c2cc(-c3ccccc3)[nH]n2)CC1	-22%	i	u	45µM*
Cc1ccc(CN2CCOC[C@H](Oc3ccc(C(F)(F)F)cc3)C2)cc1	-17%[70.6 µM]	i	79µM*	100µM*
O=C(NCCc1ccc(Cl)cc1)C1CCN(Cc2ccccc2-c2ccccc2F)CC1	x	x	u	32µM*
CN(Cc1cccnc1)C(=O)CCC[C@H]1NC[C@@H]2C[C@H]1CN(Cc1ccccc1)C2	2%	i	i	5%
COCCNC(=O)c1cnc2c(c1)N(C(=O)Cc1ccc(C(C)C)cc1)CCC2	1%[70.6 µM]	i	-14%[138 µM]	u
CC(C)CCN1C[C@@H]2[C@H](C1)N(CCOc1ccccc1)C(=O)C(C)(C)[S+]2(=O)[O-]	5%[70.6 µM]	i	u	112µM*
COc1ccc(CN2CCc3nc(C(=O)NCc4cccc(F)c4)oc3CC2)cc1OC	-12%	i	u	u
CNC(=O)Nc1ccc(C)n(CC(=O)N2CCN(c3ccccc3OC)CC2)c1=O	5%	i	i	4%
CNC(=O)[C@H]1CN(C(=O)c2ccc(C)cc2)[C@]2(C)C(=O)N(CC3CC3)c3ccccc3[C@H]12	x	x	-11%[46.1 µM]	u
O=C(c1nc2sccn2c1-c1cccc(C(F)(F)F)c1)N1CCCCC1	x	x	-25%	u
Cc1nc(-c2ccccc2)n(Cc2ccc(F)cc2Cl)c(=O)c1CCO	-21%	i	45µM*	28µM*
CC(C)CN1C(=O)CO[C@H](c2ccc(NC(=O)C(C)C)cc2)[C@H]1CO	4%[70.6 µM]	i	-4%[174 µM]	i
COc1cccc(-c2ccc(CN3CCCC(NC(=O)C(C)(C)C)C3)cc2)c1 (centres undefined)	x	x	u	50µM*
COc1ccc(-c2noc([C@@H]3CCCN3C(=O)CCCc3ccccc3)n2)cc1	0%	i	u	u
Cc1ccc(C)c(-c2cc3c(=O)n(CCNC(=O)c4ccc5ccccc5n4)ccn3n2)c1	-18%	i	u	35µM*
CN1C[C@@H](NC(=O)c2ccccn2)C[C@H]1c1nc(-c2ccc(Cl)cc2)no1	6%[70.6 µM]	71µM*	u	89µM*

From PubChem
